PubChem BioAssay (EPA / NIEHS)
The source made the active and inactive calls. The calls were made as follows: active = hit-call score of the fitted dose curve at least 0.9, where 1 is the maximum; inactive = score below 0.9.

Columns and labels:
Conditions in all cases: mRNA level, 48 h; actives raise or lower the signal
CYP2C9 (gene 1559) = assay: LTEA_HepaRG_CYP2C9: Life Technologies and Expression Analysis (LTEA) Assay for CYP2C9 using HepaRG (AID 2283484)
Outline: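 Eight-point concentration-response (highest 100 uM, half-log dilutions) in HepaRG cells for 48 h; CYP2C9 expression by qRT-PCR normalized to ACTB, GAPDH, POLR2A. Bidirectional fit, DMSO baseline.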

CYP2E1 (gene 1571) = assay: LTEA_HepaRG_CYP2E1: Life Technologies and Expression Analysis (LTEA) Assay for CYP2E1 using HepaRG (AID 2283485)
Outline: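 Assay uses 48 h exposure of HepaRG hepatic cells, eight concentrations to 100 uM. Expression of CYP2E1 is quantified by TaqMan qRT-PCR with ACTB, GAPDH and POLR2A normalization; curves fitted in both directions relative to vehicle.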

CYP4A11 (gene 1579) = assay: LTEA_HepaRG_CYP4A11: Life Technologies and Expression Analysis (LTEA) Assay for CYP4A11 using HepaRG (AID 2283486)
Outline: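 CYP4A11 transcript levels were quantified by TaqMan qRT-PCR after HepaRG human liver cells were treated for 48 hours with test chemicals (top 100 uM, half-log dilutions, 0.5% DMSO). Gain or loss of signal was fitted relative to DMSO.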

[1] = read-out: Cytochrome P450 3A4 (Homo sapiens) (UniProt P08684); assay: LTEA_HepaRG_CYP3A4: Life Technologies and Expression Analysis (LTEA) Assay for CYP3A4 using HepaRG (AID 2283487)
Outline: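 CYP3A4 transcript measured by TaqMan qRT-PCR and normalized to three housekeeping genes after 48 h chemical exposure of human HepaRG cells. Top concentration 100 uM, half-log steps, 0.5% DMSO vehicle; gain or loss fitted against DMSO baseline.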

[2] = read-out: DNA damage-inducible transcript 3 (DDIT3), DDIT3 (gene 1649); assay: LTEA_HepaRG_DDIT3: Life Technologies and Expression Analysis (LTEA) Assay for DNA damage-inducible transcript 3 (DDIT3) using HepaRG (AID 2283488)
Outline: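 Eight-point concentration-response (100 uM highest, half-log dilutions) in HepaRG, 48 h, duplicate wells. Endpoint: qRT-PCR mRNA, normalized (ACTB, GAPDH, POLR2A), bidirectional fitting with DMSO as baseline.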

[3] = read-out: Pro-epidermal growth factor (Homo sapiens) (UniProt P01133); assay: LTEA_HepaRG_EGF: Life Technologies and Expression Analysis (LTEA) Assay for Epidermal growth factor (EGF) using HepaRG (AID 2283489)
Outline: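 qRT-PCR readout of EGF transcript after 48 h chemical exposure of HepaRG cells; eight concentrations from 100 uM down in half-log steps, duplicate wells, 0.5% DMSO vehicle. Bidirectional curve fitting against DMSO baseline.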

[4] = read-out: Early growth response protein 1 (EGR1) transcription factor, EGR1 (gene 1958); assay: LTEA_HepaRG_EGR1: Life Technologies and Expression Analysis (LTEA) Assay for Early growth response protein 1 (EGR1) transcription factor using HepaRG (AID 2283490)
Outline: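 EGR1 expression change in human HepaRG after 48 h chemical exposure, assessed by housekeeping-normalized qRT-PCR; concentration-response up to 100 uM, fitted in both directions against DMSO controls.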

[5] = read-out: Ezrin (EZR), EZR (gene 7430); assay: LTEA_HepaRG_EZR: Life Technologies and Expression Analysis (LTEA) Assay for Ezrin (EZR) using HepaRG (AID 2283491)
Outline: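 HepaRG, 48 h chemical exposure, 8-pt half-log series from 100 uM, 0.5% DMSO vehicle, duplicates. Read-out: EZR mRNA by TaqMan qRT-PCR (Fluidigm array), housekeeping-normalized; bidirectional curve fit vs DMSO baseline.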

[6] = read-out: Cytochrome P450 3A7 (Homo sapiens) (UniProt P24462); assay: LTEA_HepaRG_CYP3A7: Life Technologies and Expression Analysis (LTEA) Assay for CYP3A7 using HepaRG (AID 2283492)
Outline: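 CYP3A7 transcript levels were read by TaqMan qRT-PCR on Fluidigm arrays after 48 h chemical exposure of human HepaRG cells, with housekeeping-gene normalisation. Eight half-log concentrations up to 100 uM in 0.5% DMSO were tested in duplicate.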

CYP3A5 (gene 1577) = assay: LTEA_HepaRG_CYP3A5: Life Technologies and Expression Analysis (LTEA) Assay for CYP3A5 using HepaRG (AID 2283493)
Outline: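 Readout was CYP3A5 mRNA by qRT-PCR. HepaRG cultures were exposed for 48 h in serum-free induction medium to chemicals at up to 100 uM, and responses were fitted in both directions relative to DMSO vehicle.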

[7] = read-out: Fatty Acid-Binding Protein 1 (FABP1), FABP1 (gene 2168); assay: LTEA_HepaRG_FABP1: Life Technologies and Expression Analysis (LTEA) Assay for Fatty Acid-Binding Protein 1 (FABP1) using HepaRG (AID 2283494)
Outline: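 Values reflect bidirectional concentration-response fitting of FABP1 mRNA change against 0.5% DMSO controls. Human HepaRG cultures received eight half-log doses (top 100 uM) for 48 h; expression quantified by TaqMan qRT-PCR with housekeeping-gene normalization.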

[8] = read-out: Cytochrome P450 4A22 (Homo sapiens) (UniProt Q5TCH4); assay: LTEA_HepaRG_CYP4A22: Life Technologies and Expression Analysis (LTEA) Assay for Cytochrome P450 4A22 (CYP4A22) using HepaRG (AID 2283495)
Outline: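 HepaRG, 48 h post-plating -> serum-free induction medium; dosed 48 h, duplicate, 8 conc. (100 uM top, half-log), 0.5% DMSO. Readout: CYP4A22 mRNA by qRT-PCR, ACTB/GAPDH/POLR2A normalization; gain/loss fit relative to DMSO.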

[9] = read-out: Cytochrome P450 7A1 (Homo sapiens) (UniProt P22680); assay: LTEA_HepaRG_CYP7A1: Life Technologies and Expression Analysis (LTEA) Assay for Cytochrome P450 7A1 (CYP7A1) using HepaRG (AID 2283496)
Outline: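 Using 0.5% DMSO as vehicle and baseline, chemicals were tested in duplicate over an 8-point range from 100 uM on HepaRG cells for 48 h; qRT-PCR signals were normalised to ACTB, GAPDH and POLR2A.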

[10] = read-out: Glutathione S-Transferase (GSTA2), GSTA2 (gene 2939); assay: LTEA_HepaRG_GSTA2: Life Technologies and Expression Analysis (LTEA) Assay for Glutathione S-Transferase (GSTA2) using HepaRG (AID 2283497)
Outline: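 Oxidative-stress marker GSTA2 is quantified by TaqMan qRT-PCR in HepaRG cultures treated 48 h across an eight-point range to 100 uM. Expression is normalized to endogenous controls and compared with 0.5% DMSO vehicle.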

[11] = read-out: Glutamate-cysteine ligase catalytic (GCLC), GCLC (gene 2729); assay: LTEA_HepaRG_GCLC: Life Technologies and Expression Analysis (LTEA) Assay for Glutamate-cysteine ligase catalytic (GCLC) using HepaRG (AID 2283498)
Outline: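 Oxidative-stress marker GCLC is measured as mRNA change in human HepaRG liver cells after 48 h chemical treatment in 0.5% DMSO, eight concentrations from 100 uM. Activity is fitted bidirectionally against vehicle.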

[12] = read-out: growth arrest and DNA damage 45 (GADD45G), GADD45G (gene 10912); assay: LTEA_HepaRG_GADD45G: Life Technologies and Expression Analysis (LTEA) Assay for growth arrest and DNA damage 45 (GADD45G) using HepaRG (AID 2283499)
Outline: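 HepaRG, 48 h exposure, top 100 uM, half-log 8-point series, 0.5% DMSO vehicle, duplicates. Readout: GADD45G transcript by qRT-PCR (Fluidigm array), housekeeping-normalised (ACTB/GAPDH/POLR2A). Bidirectional curve fit vs DMSO baseline.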

[13] = read-out: Glutamate-cysteine ligase regulatory (GCLM), GCLM (gene 2730); assay: LTEA_HepaRG_GCLM: Life Technologies and Expression Analysis (LTEA) Assay for Glutamate-cysteine ligase regulatory (GCLM) using HepaRG (AID 2283500)
Outline: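 In this multiplexed HepaRG gene-expression assay, GCLM mRNA change after 48 h treatment (8 concentrations, max 100 uM) was scored against DMSO by bidirectional curve fitting.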

[14] = read-out: Glutathione S-transferase M3 (GSTM3), GSTM3 (gene 2947); assay: LTEA_HepaRG_GSTM3: Life Technologies and Expression Analysis (LTEA) Assay for Glutathione S-transferase M3 (GSTM3) using HepaRG (AID 2283501)
Outline: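 qRT-PCR read-out of GSTM3 transcript, normalized to three housekeeping genes, from human HepaRG cells after 48 h chemical exposure. Eight-point half-log series, top 100 uM, 0.5% DMSO vehicle; gain or loss fitted relative to DMSO baseline.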

[15] = read-out: Heat shock 70 kDa protein 1 (HSPA1A), gene 3303; assay: LTEA_HepaRG_HSPA1A: Life Technologies and Expression Analysis (LTEA) Assay for Heat shock 70 kDa protein 1 (HSPA1A) using HepaRG (AID 2283502)
Outline: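 An oxidative-stress marker readout: HepaRG cells treated 48 h in duplicate with an eight-point series (highest 100 uM) had HSPA1A mRNA quantified by TaqMan qRT-PCR. Activity was fitted in both directions using 0.5% DMSO as baseline.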

[16] = read-out: Hypoxia-inducible factor 1-alpha (Homo sapiens) (UniProt Q16665); assay: LTEA_HepaRG_HIF1A: Life Technologies and Expression Analysis (LTEA) Assay for Hypoxia-inducible factor 1 (HIF1A) Trancription factor using HepaRG (AID 2283503);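 also: HIF1A transcript by TaqMan qRT-PCR normalized to ACTB GAPDH and POLR2A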
Outline: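 Gain- or loss-of-signal HIF1A mRNA changes are fitted against a DMSO baseline. HepaRG cultures receive eight concentrations, highest 100 uM, for 48 h in serum-free induction medium with 0.5% DMSO.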

Measured: outcome

Chain of Cytochrome P450 3A4 (Homo sapiens) (P08684 whole entry, looked up): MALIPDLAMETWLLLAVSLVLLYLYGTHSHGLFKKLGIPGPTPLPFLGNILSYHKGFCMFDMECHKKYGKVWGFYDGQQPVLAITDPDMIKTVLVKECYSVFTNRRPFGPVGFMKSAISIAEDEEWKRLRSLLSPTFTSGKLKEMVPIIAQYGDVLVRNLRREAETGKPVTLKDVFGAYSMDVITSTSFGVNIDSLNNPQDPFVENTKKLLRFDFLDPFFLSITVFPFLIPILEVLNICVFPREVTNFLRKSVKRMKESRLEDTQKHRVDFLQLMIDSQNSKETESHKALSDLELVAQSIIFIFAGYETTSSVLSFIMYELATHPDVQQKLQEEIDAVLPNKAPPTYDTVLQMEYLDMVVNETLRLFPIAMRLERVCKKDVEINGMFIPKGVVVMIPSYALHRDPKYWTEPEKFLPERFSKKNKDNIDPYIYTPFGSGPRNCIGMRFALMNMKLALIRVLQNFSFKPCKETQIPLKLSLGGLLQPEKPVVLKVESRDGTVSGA
Chain of Cytochrome P450 3A7 (Homo sapiens) (P24462 whole entry, looked up): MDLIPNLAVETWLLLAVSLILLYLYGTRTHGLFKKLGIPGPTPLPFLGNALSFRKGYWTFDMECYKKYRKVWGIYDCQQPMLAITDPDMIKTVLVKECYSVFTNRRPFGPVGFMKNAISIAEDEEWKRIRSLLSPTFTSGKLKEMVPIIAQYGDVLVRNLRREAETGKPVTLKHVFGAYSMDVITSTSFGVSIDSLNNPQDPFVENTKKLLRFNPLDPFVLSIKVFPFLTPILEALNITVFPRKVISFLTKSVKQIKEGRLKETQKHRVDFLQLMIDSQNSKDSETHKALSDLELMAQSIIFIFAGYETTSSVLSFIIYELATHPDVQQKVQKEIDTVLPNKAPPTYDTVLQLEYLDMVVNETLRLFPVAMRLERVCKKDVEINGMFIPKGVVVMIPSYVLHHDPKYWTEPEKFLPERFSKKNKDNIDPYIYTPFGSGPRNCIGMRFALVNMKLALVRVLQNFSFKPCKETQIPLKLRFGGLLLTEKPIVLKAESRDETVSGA
Chain of Hypoxia-inducible factor 1-alpha (Homo sapiens) (Q16665 whole entry, looked up): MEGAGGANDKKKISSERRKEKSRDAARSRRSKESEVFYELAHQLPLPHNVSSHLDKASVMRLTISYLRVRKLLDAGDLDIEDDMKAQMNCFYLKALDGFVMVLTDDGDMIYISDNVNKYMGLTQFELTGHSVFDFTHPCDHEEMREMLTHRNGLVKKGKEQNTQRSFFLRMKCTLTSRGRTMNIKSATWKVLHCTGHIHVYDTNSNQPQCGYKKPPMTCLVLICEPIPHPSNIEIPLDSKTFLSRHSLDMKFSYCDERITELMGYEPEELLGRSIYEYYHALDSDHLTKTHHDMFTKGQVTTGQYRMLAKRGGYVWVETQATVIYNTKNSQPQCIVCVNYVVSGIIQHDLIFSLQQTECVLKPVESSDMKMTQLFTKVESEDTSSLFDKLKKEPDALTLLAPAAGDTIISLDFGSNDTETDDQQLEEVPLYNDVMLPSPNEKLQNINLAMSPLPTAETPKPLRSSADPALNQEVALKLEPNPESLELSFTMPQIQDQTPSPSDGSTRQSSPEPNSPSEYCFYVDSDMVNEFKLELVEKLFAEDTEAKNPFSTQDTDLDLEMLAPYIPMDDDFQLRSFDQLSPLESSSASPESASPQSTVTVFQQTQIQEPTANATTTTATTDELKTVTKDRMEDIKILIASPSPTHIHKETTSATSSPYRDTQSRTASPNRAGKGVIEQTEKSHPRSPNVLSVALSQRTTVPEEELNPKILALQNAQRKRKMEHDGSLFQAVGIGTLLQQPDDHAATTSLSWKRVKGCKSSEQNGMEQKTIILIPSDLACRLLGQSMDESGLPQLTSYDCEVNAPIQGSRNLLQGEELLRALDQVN

OCCCl
inactive: all assays above

CCCCC(CC)COC(=O)c1ccc(C(=O)OCC(CC)CCCC)c(C(=O)OCC(CC)CCCC)c1 (stereo unspecified)
not listed: [14] | [16]
inactive: all other assays above

c1ccc(NNc2ccccc2)cc1
not listed: [14] | [16]
inactive: all other assays above
